# This is part of a sample that, as a whole, favours compounds with a hit. Of some 83,000 tested, about 20% had one in any assay.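 Testing used 96-well plates and a 48-hour single-concentration exposure. Example: -40 means 40% of the starting cells died.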 The source made the active and inactive calls. The calls were made as follows: active = growth percent below 10; inactive = the rest.
# System: COLO 205 colon
# Assay: NCI-60 one-dose screen, 48 h (100 = growth as untreated, 0 = no growth, -100 = all killed)
# Conditions: 10 µM unless noted
row,SMILES,growth
1,S=C(Sc1ccc(Cl)cc1)Sc1ccc(Cl)cc1,-54% (active)
2,O=C(O)c1ccc([N+](=O)[O-])cc1S(=O)(=O)O,112% (inactive)
3,O=C(O)CC1=CCCCC1,108% (inactive)
4,O=C1C=C[C@H](O)[C@@]2(CO)O[C@@H]12,3.59% (active)
5,NC(=O)NCCO,116% (inactive)
6,O=C(O)C1CCCN1C(=O)OCc1ccccc1 (stereo not drawn),107% (inactive)
7,C=CC(C)(C)n1cc(C2=C(O)C(=O)C(c3cn(C(C)(C)C=C)c4ccccc34)=C(O)C2=O)c2ccccc21,96.6% (inactive)
8,COC(=O)c1cccc([N+](=O)[O-])c1,112% (inactive)
9,CCOC(=O)C(=O)CC(=O)c1ccccc1,100% (inactive)
10,O=Cc1ccc(F)cc1,111% (inactive)
11,CC1CC2C3CCC4=CC(=O)CCC4(C)C3CCC2(C)C1(O)C(=O)CO (stereo not drawn),117% (inactive)
12,CC(CC(CCC(=O)O)(c1ccccc1)c1ccccc1)N(C)C (stereo not drawn),104% (inactive)
13,Cc1ccc(S(=O)(=O)Oc2ccc3sc4c(CO)ccc(NCCN(C)C)c4c(=O)c3c2)cc1,-87.6% [100 µM] (active)
14,O=C(OCC1CCCO1)c1ccc([N+](=O)[O-])cc1 (stereo not drawn),103% (inactive)
15,Nc1c(Br)cc(O)c2c1C(=O)c1ccccc1C2=O,135% (inactive)
16,COc1ccc(Br)c2c1C(=O)CC2,114% (inactive)
17,CC(=O)N(C(C)=O)c1ccc(C)cc1,119% (inactive)
18,CC1(C)C2CCC1(C)C1(C2)OCCS1 (stereo not drawn),118% (inactive)
19,O=c1n(CC2CO2)c(=O)n(CC2CO2)n1CC1CO1 (stereo not drawn),70.1% (inactive)

row,SMILES,growth
1,S=C=Nc1ccc2ccccc2c1,111% (inactive)
2,O=C(O)c1c[nH]c2ccccc2c1=O,95.3% (inactive)
3,Cc1[nH]n(-c2ccccc2)c(=O)c1C=NC(=S)C(N)=S,106% (inactive)
4,CC(=O)N(C)N=Nc1ccc(C)cc1,115% (inactive)
5,COc1ccc2c(Cl)cc(NC(=O)Nc3c(C)cccc3C)nc2c1,58.7% (inactive)
6,O=C(c1ccc(Cl)cc1)N1CCCCC1,104% (inactive)
7,CC(=O)NC(O)C(Cl)Cl (stereo not drawn),98.9% (inactive)
8,CCC(/C=C\C(C)=O)CC,107% (inactive)
9,CCOC(=O)C(COS(C)(=O)=O)(COS(C)(=O)=O)C(=O)OCC,107% (inactive)
10,CC(=O)NNC(=S)N/C=C/c1c(C)ccc([N+](=O)[O-])c1[N+](=O)[O-],101% (inactive)
11,CC(=O)N(CCCCCCN(C(C)=O)C(C)=O)C(C)=O,134% [100 µM] (inactive)
12,CC(=O)NCNC(C)=O,118% (inactive)
13,NNc1ncccn1,117% (inactive)
14,CC12CCC3c4ccc(O)cc4CCC3C1CCC2=O (stereo not drawn),103% (inactive)
15,Nc1cc2ccccc2c(O)c1O,56.5% (inactive)
16,S=c1nc(-c2ccccn2)c(-c2ccccn2)n[nH]1,115% (inactive)
17,CC(C)Sc1ncnc2nc[nH]c12,96.8% (inactive)
18,Clc1cccc(Cl)c1C1CSc2ccccc2N=C1c1ccccc1 (stereo not drawn),102% (inactive)

# System: DU-145 prostate
# Assay: as above
# Conditions: 10 µM unless noted
row,SMILES,growth
1,S=C(Sc1ccc(Cl)cc1)Sc1ccc(Cl)cc1,17.2% (inactive)
2,O=C(O)c1ccc([N+](=O)[O-])cc1S(=O)(=O)O,104% (inactive)
3,O=C(O)CC1=CCCCC1,102% (inactive)
4,O=C1C=C[C@H](O)[C@@]2(CO)O[C@@H]12,95.6% (inactive)
5,NC(=O)NCCO,110% (inactive)
6,O=C(O)C1CCCN1C(=O)OCc1ccccc1 (stereo not drawn),118% (inactive)
7,C=CC(C)(C)n1cc(C2=C(O)C(=O)C(c3cn(C(C)(C)C=C)c4ccccc34)=C(O)C2=O)c2ccccc21,92.9% (inactive)
8,COC(=O)c1cccc([N+](=O)[O-])c1,105% (inactive)
9,CCOC(=O)C(=O)CC(=O)c1ccccc1,102% (inactive)
10,O=Cc1ccc(F)cc1,109% (inactive)
11,CC1CC2C3CCC4=CC(=O)CCC4(C)C3CCC2(C)C1(O)C(=O)CO (stereo not drawn),130% (inactive)
12,CC(CC(CCC(=O)O)(c1ccccc1)c1ccccc1)N(C)C (stereo not drawn),115% (inactive)
13,Cc1ccc(S(=O)(=O)Oc2ccc3sc4c(CO)ccc(NCCN(C)C)c4c(=O)c3c2)cc1,-97.6% [100 µM] (active)
14,O=C(OCC1CCCO1)c1ccc([N+](=O)[O-])cc1 (stereo not drawn),113% (inactive)
15,Nc1c(Br)cc(O)c2c1C(=O)c1ccccc1C2=O,91.6% (inactive)
16,COc1ccc(Br)c2c1C(=O)CC2,127% (inactive)
17,CC(=O)N(C(C)=O)c1ccc(C)cc1,107% (inactive)
18,CC1(C)C2CCC1(C)C1(C2)OCCS1 (stereo not drawn),103% (inactive)

row,SMILES,growth
1,O=c1n(CC2CO2)c(=O)n(CC2CO2)n1CC1CO1 (stereo not drawn),38.4% (inactive)
2,S=C=Nc1ccc2ccccc2c1,107% (inactive)
3,O=C(O)c1c[nH]c2ccccc2c1=O,98.6% (inactive)
4,Cc1[nH]n(-c2ccccc2)c(=O)c1C=NC(=S)C(N)=S,106% (inactive)
5,CC(=O)N(C)N=Nc1ccc(C)cc1,107% (inactive)
6,COc1ccc2c(Cl)cc(NC(=O)Nc3c(C)cccc3C)nc2c1,82.6% (inactive)
7,O=C(c1ccc(Cl)cc1)N1CCCCC1,115% (inactive)
8,CC(=O)NC(O)C(Cl)Cl (stereo not drawn),99.2% (inactive)
9,CCC(/C=C\C(C)=O)CC,111% (inactive)
10,CC(=O)NNC(=S)N/C=C/c1c(C)ccc([N+](=O)[O-])c1[N+](=O)[O-],104% (inactive)
11,CC(=O)N(CCCCCCN(C(C)=O)C(C)=O)C(C)=O,106% [100 µM] (inactive)
12,CC(=O)NCNC(C)=O,118% (inactive)
13,NNc1ncccn1,116% (inactive)
14,CC12CCC3c4ccc(O)cc4CCC3C1CCC2=O (stereo not drawn),112% (inactive)
15,Nc1cc2ccccc2c(O)c1O,92.7% (inactive)
16,S=c1nc(-c2ccccn2)c(-c2ccccn2)n[nH]1,103% (inactive)
17,CC(C)Sc1ncnc2nc[nH]c12,121% (inactive)
18,Clc1cccc(Cl)c1C1CSc2ccccc2N=C1c1ccccc1 (stereo not drawn),59.6% (inactive)

# Source: PubChem BioAssay (NCI)
